Compound activity (PubChem BioAssay)
DT40 TDP1 CPT = DT40-hTDP1 cell growth loss with CPT. chicken DT40 Tdp1-/-;hTDP1 cells + 20 nM CPT, ATP luminescence, 48 h. Potency, µM (highest dose often 46.2 µM), for the others: at the highest dose activity change, negative = growth inhibition, actives largely listed as inhibitors. actives 12% (n = 420,000); further: nearly all actives have a fitted effect of over 55% in size
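Cell growth measured by CellTiter-Glo luminescence after a minimum 48 h, 37 C compound exposure with 20 nM CPT in Tdp1-knockout DT40 cells stably expressing hTDP1, seeded 400/well; qHTS titration format.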
TDP1 cell noCPT = qHTS for Inhibitors of human tyrosyl-DNA phosphodiesterase 1 (TDP1): qHTS in cells in absence of CPT. DT40 Tdp1-/- hTDP1 cells, no CPT, ATP luminescence, 48 h. Potency, µM (doses to about 46.2 µM), inactives show at the highest dose activity change, negative = growth inhibition, usual class: inhibitors. actives 15% (n = 420,000); further: nearly all actives have a fitted effect of over 55% in size
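A cellular qHTS used chicken DT40 cells lacking endogenous Tdp1 but carrying stably transfected human TDP1. Compounds were applied without camptothecin, and cell growth kinetics were judged by ATP-dependent luminescence after ≥48 hr.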
HT1080 IDH1KD tx = HT-1080 IDH1 knockdown cell toxicity (counter line); HT-1080 IDH1 knockdown viability, ATP luminescence, 48 h; Potency, µM (highest dose often 46.1 µM), without a hit: at the top dose activity, negative = toxicity, most hits filed as cytotoxic; actives 2% (n = 360,000); AID 686971;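 further: 0% = DMSO wells and -100% = cell-free medium wells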
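CellTiter-Glo luminescence after 48 h compound exposure at 37 degrees C of IDH1-knockdown HT-1080 cells in 5% FBS RPMI. %Activity scaled between DMSO wells and cell-free media wells, with curves fitted and assigned curve classes.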
KB-3-1 cytotox = KB-3-1 parental cell cytotoxicity | Potency, µM (titrated, usually from 46.1 µM), actives largely listed as cytotoxic | actives 1.4% (n = 400,000) | KB-3-1 viability, CellTiter-Glo ATP luminescence, 72 h | AID 1347075; further: nearly all actives have a fitted effect of over 60% in size
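72 h, 37 °C compound treatment of KB-3-1 parental cells; CellTiter-Glo added, 10 min, luminescence read. Data corrected against DMSO-only plates and normalized before curve fitting.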
HT1080NT lethal = kills 2HG-producing HT-1080-NT fibrosarcoma cells; actives 1.6% (n = 360,000); Potency, µM (series often up to 46.1 µM), for the others: at the highest dose activity, negative = less viability, actives largely listed as cytotoxic; HT-1080-NT fibrosarcoma viability, CellTiter-Glo ATP luminescence, 48 h;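 further: NT is the 2HG producing partner of a matched IDH1 knockdown line; 0% = DMSO-treated cells and -100% = media-only wells without cells; nearly all actives have a fitted effect of over 55% in size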
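Toxicity toward the 2HG-producing NT line was scored as %Activity, normalised to DMSO and no-cell wells, from CellTiter-Glo luminescence after 48 hours' treatment.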
KB-V1 MDR tox = KB-V1 MDR subline cytotoxicity; Potency, µM (doses to about 46.1 µM), hits mostly cytotoxic; AID 1347076; actives 3.4% (n = 400,000); KB-V1 MDR cells viability, CellTiter-Glo, 72 h; further: nearly all actives have a fitted effect of over 60% in size
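Compound-treated KB-V1 multidrug-resistant cells, 72 h, 37 degrees C; viability by CellTiter-Glo. Fitted qHTS curves give the values.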
Numbers without * were called inactive; i = inactive; ? = inconclusive; nt = no result given; ! = repeats disagree. Most compounds without a hit are left out; they make up all but 19% or so of the library. The call rests on the fitted dose curve; in most records, active means well fitted curve in the direction sought with a large enough effect; inconclusive means small, poorly fitted or top-dose-only effect, or another doubt; inactive means no such curve, though single readings can be large; an effect the other way counts as inactive or inconclusive. Unless noted, on the % scale 0 is the no-effect control and ±100 the full control effect; potency means the concentration at half of the fitted maximal effect.

SMILES	DT40 TDP1 CPT	TDP1 cell noCPT	HT1080 IDH1KD tx	KB-3-1 cytotox	HT1080NT lethal	KB-V1 MDR tox
C[C@H]1COc2cc(N3CCC[C@H]3CO)ccc2S(=O)(=O)N1	5%	0%	1%	i	6%	i
COc1ccc(NC(=O)Cn2c(=O)oc3cc(S(=O)(=O)NC4CCCC4)ccc32)cc1OC	?	21µM*	nt	i	nt	i
CCOc1ccc(-c2[nH]ncc2-c2ccc(OC)c(OC)c2)c(O)c1	3.7µM*	3.7µM*	2.2µM*	?	6.3µM*	3.7µM*
CCOc1ccc2nc(NC(=O)c3cnc(C)cn3)sc2c1	15µM*	21µM*	-13%	i	-17%	i
COc1ccc(S(=O)(=O)c2cnc3ccc(Cl)cc3c2N2CCCCC2C)cc1 (stereo not given)	16µM*	23µM*	nt	?	nt	?
COc1cc(NC(=O)C2=C(C)OCCS2)c(Cl)cc1C(=O)NCCN(C)C	-4%	-22%	-15%	i	-5%	i
CCOc1ccc(N2CC(C(=O)Nc3cccc(S(=O)(=O)N4CCCC4)c3)CC2=O)cc1 (stereo not given)	-2%	-23%	-8%	i	-7%	i
CCCCCCC(C)NC(=S)Nc1cc(S(=O)(=O)N(C)C)ccc1C (stereo not given)	?	23µM*	?	?	-11%	?
CCOc1ccc(C2CC(c3c(O)n(C4CCCCC4)c(=O)[nH]c3=O)=Nc3ccccc3S2)cc1 (stereo not given)	-3%	1%	nt	i	nt	i
Cc1cccc(Cn2c(SCc3ccc(C(=O)NC4CCCC4)cc3)nc3cccnc32)c1	?	?	nt	?	nt	i
OCCNc1nc(C2CC2)nc2c1nnn2Cc1ccccc1Cl	2%	-14%	?	i	-11%	6.5µM*
CC(=O)NCC1CCCN(C(=O)c2ccc(OC3CCN(Cc4ccccn4)CC3)cc2)C1 (stereo not given)	-7%	18%	9%	i	12%	?
CCOC(=O)c1c(NC(=O)c2ccc(S(=O)(=O)N3CCCC(C)C3)cc2)sc2c1CC(C)(C)NC2(C)C (stereo not given)	16µM*	21µM*	nt	i	nt	i
CCc1cccc2sc(N(CCCN3CCOCC3)C(=O)CS(=O)(=O)c3ccccc3)nc12	?	?	-2%	i	-9%	i
CC(C)c1ccc(C(=O)N2CCCN(C(=O)c3ccc(C(C)C)cc3)CC2)cc1	-24%	0%	-7%	i	-9%	i
CCn1c(=O)n(-c2ccc(F)c(Cl)c2)c(=O)c2c3c(sc21)CN(C(C)=O)CC3	?	-18%	nt	i	nt	i
O=C(NC1CCCCC1)C(c1ccco1)N(C(=O)c1csnn1)C1CCCC1 (stereo not given)	?	16µM*	1%	i	-3%	16µM*
Cc1ccc(CSc2ccc3nnc(CCNS(=O)(=O)c4ccc(C)cc4)n3n2)cc1	16µM*	?	nt	i	nt	i
O=C(c1cc2nc(-c3cccs3)cc(C(F)(F)F)n2n1)N1CCCc2ccccc21	18µM*	?	-2%	i	5%	i
CCN(CC)C(=O)C12CC3CC(CC(Br)(C3)C1)C2	-3%	-4%	3%	i	15%	i
CC(C)(C)N1C(=O)c2ccc(C(=O)Nc3ccc(O)cc3)cc2C1=O	?	16µM*	?	?	?	8.2µM*
COc1cccc(Cn2c(=O)n(-c3cccc(Cl)c3)c(=O)c3c4c(sc32)CN(C(C)=O)CC4)c1	?	18µM*	nt	i	nt	?
C(=Cc1c[nH]c2ccccc12)c1ccc2ccccc2n1	?	?	23µM*	i	16µM*	i
COc1ccc(CCN2C(=O)C=CC2=O)cc1OC	0.82µM*	1.3µM*	6.5µM*	i	?	?
CCC(=O)N1CCc2cc(Br)cc(S(=O)(=O)N(C)c3ccc(OC)cc3OC)c21	18µM*	18µM*	?	?	?	i
Cc1cc(C(=O)NCCc2ccccc2)c2cc(F)ccc2n1	-28%	?	7%	i	3%	?
C#CCOCCOCCOCCNc1nc(N2CCOCC2)nc(N2CCN(C(=O)CCCCCCCCCCNC(=O)[C@H](CO)n3cc(CCCSC)nn3)CC2)n1	23µM*	?	2%	i	-7%	i
